Source: PubChem BioAssay (National Center for Advancing Translational Sciences (NCATS))
TRPML1 blocker – inhibitors of human TRPML1 channel | Q9GZU1 | TRPML1-inducible cells, Ca2+ dye fluorescence, FDSS; stronger effect = lower value; inhibition of EC80 agonist-evoked calcium signal | activity change, negative = inhibition, % (concentration not given with the values) | 390,000 compounds, 0.02% hits; in the data active means activity change below about -50%; inconclusive means between about -30% and that limit;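 further: stimulus is agonist 54-4 at its EC80 concentration; on the % scale 0 is the no-effect control and ±100 the full control effect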
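TRPML1-DL cells, Tet-induced overnight (~16 h, 37 °C) at 1,500 cells/well, were loaded with Ca8 no-wash dye plus quencher for 45-90 min at room temperature. Compounds were pinned during FDSS kinetic reading; agonist 54-4 at EC80 (4 uM final) then added.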
TRPML1 ag – agonists of human TRPML1 channel | TRPML1-expressing cells, Ca2+ dye fluorescence, FDSS | AID 624414 | 410,000 compounds, 0.12% hits | activation, % (concentration not given with the values); in the data active means activation above about 50%; inconclusive means mostly about 30% to 49%; further: 0% is about no effect
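Kinetic FDSS Ca2+ read in Tet-induced TRPML1-DL cells (ABD Ca8 dye plus quencher, 45-90 min RT loading): baseline, then compound, then 110 s agonist window; EC80 agonist 54-4 at 4uM final added afterwards for a 110 s antagonist window.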
TRPV1 potentiator – potentiators of human vanilloid receptor 1 (TRPV1); Q8NER1; TRPV1-expressing cells, Fluo-8 calcium influx, capsaicin EC20 potentiation; potentiation, % at 8.33 µM; 320,000 compounds, 0.02% hits; in the data active means potentiation above about 80%; inconclusive means between about 30% and that limit; further: 0% is about no effect
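Cells expressing TRPV1 were dye-loaded with Fluo-8 and read kinetically: 10 s baseline, 3 min after compound (agonist portion), then 2 min after EC20 capsaicin (allosteric enhancer portion). Calcium-bound dye fluorescence at 480/520 nm.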
TRPV1 ag – human TRPV1 agonism; Q8NER1; TRPV1-expressing cells, Fluo-8 calcium influx, agonist mode; activation, % at 8.33 µM; 320,000 compounds, 0.19% hits; AID 540275; in the data active means activation above about 80%; inconclusive means between about 30% and that limit; further: 0% is about no effect
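TRPV1-expressing cells were cultured overnight at 35.5C and loaded with Fluo-8 calcium dye for 40 to 90 min at room temperature. After a 10 s baseline, compound was added and calcium influx was read kinetically for 3 min (ex 480/em 520 nm).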
TRHR PAM – allosterically enhances the human TRH receptor | P34981 | TRHR cells, fluo-8 calcium fluorescence, EC20 TRH enhancement | enhancement, % at 2 µM | 360,000 compounds, 0.66% hits | AID 493056; in the data active means enhancement above about 30%; further: 0% is about no effect
Target sequence (P34981 whole entry, looked up): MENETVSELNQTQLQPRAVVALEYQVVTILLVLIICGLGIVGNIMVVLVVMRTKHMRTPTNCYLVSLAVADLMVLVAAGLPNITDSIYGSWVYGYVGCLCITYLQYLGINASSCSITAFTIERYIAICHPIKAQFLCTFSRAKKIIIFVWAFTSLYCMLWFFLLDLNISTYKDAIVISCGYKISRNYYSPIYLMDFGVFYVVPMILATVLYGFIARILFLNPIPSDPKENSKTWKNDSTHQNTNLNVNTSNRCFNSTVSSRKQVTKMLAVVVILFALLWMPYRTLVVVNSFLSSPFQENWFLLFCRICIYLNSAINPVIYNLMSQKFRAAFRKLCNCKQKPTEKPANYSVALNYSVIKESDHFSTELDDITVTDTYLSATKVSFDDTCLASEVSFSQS
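TRHR-expressing cells loaded with fluo-8 calcium dye were read kinetically (ex 480/em 530) during compound addition, then stimulated with an EC20 of TRH (10 nM final). Enhancement of the Gq-mediated intracellular calcium response was scored.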
TRHR agonist – activates the human TRH receptor; P34981; TRHR cells, calcium flux fluo-8, FDSS agonist mode; activation, % at 2 µM; 360,000 compounds, 0.18% hits; AID 493084; in the data active means activation above about 30%; further: 0% is about no effect
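TRHR-expressing cells, plated overnight in medium with 10% serum, were loaded with fluo-8 calcium dye at room temperature. After a 10 s baseline, library compound was pin-added and calcium release was recorded kinetically (ex 480/em 530) as agonist response.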
Starred values were filed as active, the others as inactive; u = inconclusive; x = no result shown; ! = a repeat was not active. Sampled rows, rich in hits. Any-hit rate of the full collection: about 0.99%.

SMILES	TRPML1 blocker	TRPML1 ag	TRPV1 potentiator	TRPV1 ag	TRHR PAM	TRHR agonist
CN(C)CCNC(=O)C(=O)NCC1OCCN1S(=O)(=O)c1ccc([N+](=O)[O-])cc1 (configuration not stated)	-3	0	0	-1	5	0
N#C/C(=C/c1ccc(-c2ccc(S(N)(=O)=O)cc2)o1)C(=O)Nc1ccccc1	-17	1	11	-1	-6	1
COc1ccc(NC(=S)N(Cc2ccccn2)Cc2ccccc2Cl)cc1	1	0	5	-2	-3	0
Cc1ccc(S(=O)(=O)N2CCOC2CNC(=O)C(=O)NCCN(C)C)cc1 (configuration not stated)	-9	1	u	-2	37*	1
O=C(NNC1=NS(=O)(=O)c2ccccc21)c1ccc([N+](=O)[O-])cc1	-11	0	-5	2	30*	0
Cc1cc2c(s1)c1cnn(Cc3ccccc3Cl)c(=O)c1n2C	x	x	x	x	-2	1
Cc1ccc(Cl)cc1N1CCN(C(=O)c2ccc3c(c2)CCN3S(=O)(=O)c2ccccc2)CC1	8	-1	x	x	19	3
O=C(COC(=O)CNC(=O)c1ccccc1)Nc1cc(C(F)(F)F)ccc1Cl	x	x	x	x	-1	1
Cc1ccc(C)c(NC(=O)CN(C)S(=O)(=O)c2cccc3cccnc23)c1	19	1	u	3	32*!	0
COC(=O)c1c(C(=O)OC)c(-c2ccccc2)n2c1CS(=O)C2 (configuration not stated)	34	1	92*	-7	5	-1
COc1ccc(/C=N\NC(=O)CCN2CCN(c3ccccc3)CC2)cc1OC	14	0	6	-1	0	0
Cc1ccccc1C(=O)Nc1nnc(S(=O)(=O)N(C)Cc2ccc(Cl)cc2)s1	50	3	x	x	43*	0
CCc1ccc(CNC(=O)C2CCN(c3nc4ccccc4nc3C(F)(F)F)CC2)cc1	38	-1	x	x	0	0
COc1ccc(NC(=O)/C(C#N)=C/c2ccc(C)o2)cc1	-8	-1	x	x	8	-2
Cc1cc2c(s1)c1cnn(Cc3c(F)ccc(C)c3Cl)c(=O)c1n2C	x	x	x	x	-5	1
CCN(CC)c1nc(C#N)nc(N2CCOCC2)n1	x	-1	x	x	x	x
CC(C)(C)n1nnnc1C(c1cccnc1)N(Cc1ccccc1)Cc1ccco1 (configuration not stated)	28	2	-14	23	10	-1
Cc1ccc(S(=O)(=O)N2CCOC23CCN(C(=O)c2ccc(Cl)cc2Cl)CC3)cc1	-4	-1	11	8	32*	1
CCCN1C(=O)/C(=C/c2c(N3CCNC(=O)C3CC(=O)OCC)nc3c(C)cccn3c2=O)SC1=S (configuration not stated)	-8	21	12	u	6	68*
O=C(c1ccc2c(c1)CCN2S(=O)(=O)c1ccccc1)N1CCN(c2ccccc2)CC1	2	-1	-4	-1	33*	0
CC(C)c1ccc(N=Cc2c(O)c3ccccc3oc2=O)cc1	x	x	-7	83*	-6	0
Cc1cccc(-n2ncc(C(=O)N3CCN(Cc4ccccc4)CC3)c2C2CCN(C(=O)OC(C)(C)C)CC2)c1	-15	51*	x	x	-11	0
Cc1ccc([C@@H]2CC(=O)[C@@H]3CN(S(=O)(=O)c4ccc(C)cc4)[C@H](c4cccc5ccccc45)C[C@@H]3N2S(=O)(=O)c2ccc(Cl)cc2)cc1	2	1	x	x	x	x
O=Cc1ccc(N2CCOCC2)cc1	x	0	x	x	x	x
COc1cccc(CN(CC2CCCO2)S(=O)(=O)c2ccc(S(=O)(=O)N(C)C)cc2)c1 (configuration not stated)	-11	87*	-11	12	3	0
SMILES	TRPML1 blocker	TRPML1 ag	TRPV1 potentiator	TRPV1 ag	TRHR PAM	TRHR agonist
C=CCN1C(=O)/C(=C/c2ccc(OCC(=O)O)cc2)S/C1=N/c1nccs1	-2	1	7	-7	13	-1
CCOc1ccc(C2c3cc(OC)c(OC)cc3CC(=O)N2c2ccccc2)cc1 (configuration not stated)	-51*	0	8	-4	12	0
CCSc1nnc(-c2sc3nnc(-c4ccccc4)c(-c4ccccc4)c3c2N)o1	-4	27	12	u	6	64*
COc1ccc(OC)c(CCNC(=O)C2=C(C)C(=O)OC23CCC(C)CC3)c1 (configuration not stated)	-13	0	x	x	-7	0
O=C(CNC(=O)c1ccc(Br)o1)NCC(=O)OCc1ccccc1	-15	0	8	-3	30*	0
COc1cc(OC)c(C2Nc3c(C)cccc3-c3cc(C)nn32)cc1OC (configuration not stated)	12	-1	x	x	31*	-1
Cc1cc2ncc(-c3cccs3)nc2cc1C	-7	2	-20	8	31*	0
N#Cc1nc(Nc2cccc([N+](=O)[O-])c2)nc(NC2CCCC2)n1	x	x	x	x	-2	0
O=C1COc2cc(S(=O)(=O)CCC(=O)N3CCN(c4cccc(Cl)c4)CC3)c(Cl)cc2N1	-3	1	x	x	5	1
CCSc1ncc(Cl)c(C(=O)Nc2sc3c(c2C(=O)NCCOC)CCCC3)n1	x	0	x	x	x	x
CCN(CC)c1cccc(OC2=NS(=O)(=O)c3ccccc32)c1	-3	-1	5	-7	37*	-2
O=C(CC1CCCCC1)Nc1nc2ccccc2s1	2	0	1	6	36*	1
COc1ccccc1N1N=C(c2ccc([N+](=O)[O-])cc2)CC1c1ccccc1 (configuration not stated)	-16	69*	9	6	2	24
COc1cc(/C=C/C(=O)Nc2ccc3[nH]c(=O)[nH]c3c2)cc(OC)c1OC	-5	0	-1	-14	5	0
CCCN1CNc2c(c(=O)[nH]c(=O)n2CCc2ccc(OC)c(OC)c2)C1	x	0	x	x	x	x
COc1ccc(S(=O)(=O)c2c(O)c3ccc(C(=O)Nc4ccccc4Cl)cc3[nH]c2=O)cc1	-24	0	5	-5	32*	1
Cc1nn(C(C)C(=O)NCCN2CCCCCC2)c(=O)c2nn(-c3ccccc3)c(C)c12 (configuration not stated)	-7	0	-4	-1	30*	0
O=C(CCSCc1ccc(Cl)cc1)NCc1cccnc1	3	0	-3	81*	1	0
Cc1ccc(Nc2nc(C#N)nc(NC3CCCC3)n2)cc1	x	x	x	x	2	1
FC(F)Sc1ccc(Nc2ncnc3nc[nH]c23)cc1	9	2	17	83*	2	0
